An excerpt weighted towards active compounds, which were near 2.9% of everything screened.
MEKK2 mut-MEK5: signal of MEK5 binding to mutant human MEKK2 PB1 domain. bead flow cytometry, Alexa488-MEK5 binding to MEKK2 mutant. percent response, % at 10 µM. actives 0.35% (n = 290,000). AID 1530; in the data active = percent response above about 24%, passing the limit was not always enough
MEKK3 PB1 HTS: modulators (inhibitors or enhancers) of MEK5 binding to human MEKK3 PB1 domain. bead-based flow cytometry, Alexa488-MEK5 binding to MEKK3; actives lie on both sides; 0 = blocked by unlabeled MEK5, 100 = vehicle. binding response (% of control), % at 10 µM. actives 1.4% (n = 290,000). AID 1529;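 active = binding response more than 3 SD above or below the average of its plate-row segment, actives on both sides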;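 note: Alexa488 bead fluorescence after subtracting the streptavidin-only scavenger bead signal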
Target sequence (Q99759 whole entry, looked up, the tested form may be a part): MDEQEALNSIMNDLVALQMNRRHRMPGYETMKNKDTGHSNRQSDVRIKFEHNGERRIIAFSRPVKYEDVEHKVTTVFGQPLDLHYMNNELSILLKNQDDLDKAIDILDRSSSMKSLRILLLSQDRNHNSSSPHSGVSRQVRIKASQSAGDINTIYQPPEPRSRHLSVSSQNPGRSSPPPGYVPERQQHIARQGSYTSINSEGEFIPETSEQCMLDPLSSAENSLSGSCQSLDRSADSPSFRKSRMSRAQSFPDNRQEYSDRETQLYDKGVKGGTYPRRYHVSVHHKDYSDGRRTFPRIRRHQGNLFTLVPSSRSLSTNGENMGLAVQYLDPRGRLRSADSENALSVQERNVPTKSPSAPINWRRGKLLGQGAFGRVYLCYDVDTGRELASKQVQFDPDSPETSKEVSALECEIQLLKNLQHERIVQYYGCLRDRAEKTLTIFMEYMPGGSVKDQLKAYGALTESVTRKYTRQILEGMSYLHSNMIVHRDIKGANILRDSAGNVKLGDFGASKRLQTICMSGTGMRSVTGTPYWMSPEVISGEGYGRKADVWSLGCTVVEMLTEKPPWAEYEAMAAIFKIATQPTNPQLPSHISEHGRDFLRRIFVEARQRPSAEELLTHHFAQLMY
CRFBP-R2 agonist: agonists of human CRF-binding protein/CRF-R2 receptor complex; HEK293 CRF-R2/CRF-BP, calcium dye fluorescence (FLIPR); percent of saturating CRF peptide response; actives 0.46% (n = 350,000); activation, % at 13.2 µM; AID 588473;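 active = activation of at least 50%, plus an integration ratio under a set limit after plate pattern correction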;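 note: plate controls were neutral control wells without compound for no effect and CRF at EC100 for full effect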
MEKK2 WT-MEK5: raises or lowers MEK5 binding to wildtype human MEKK2 PB1 domain; Q9Y2U5; bead flow cytometry, Alexa488-MEK5 binding to MEKK2 WT; actives lie on both sides; binding response (% of control), % at 10 µM; actives 1.1% (n = 290,000); AID 1531; in the data active = binding response below about 67% or above about 130%
CRFBP-R2 block: antagonists of CRF-binding protein/CRF-R2 receptor complex | inhibition, % at 11.8 µM | actives 0.59% (n = 350,000) | HEK293 CRF-R2/CRF-BP, CRF-induced calcium fluorescence | AID 588475;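 active = inhibition of the ligand-induced calcium signal above about 50% at the single tested concentration, limit read from the data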
ABCB6 inh 2: blocks the human ABCB6 transporter. Q9NP58. fluorescence ratio to DMSO, % at 10 µM. actives 0.19% (n = 360,000). K562-ABCB6 porphyrin accumulation, flow cytometry, 1 h; active compounds read low;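 active = fluorescence ratio to DMSO below 75%, the collection mean minus 3 SD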;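 note: signal is porphyrin accumulated inside mitochondria; 100% equals median channel fluorescence of DMSO control wells; lower ratio means ABCB6 inhibition with less porphyrin fluorescence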
MEKK2wt confirm: raises or lowers MEK5 binding to wildtype human MEKK2, retest; binding response (% of control), % at 10 µM; shares compounds with MEKK3 PB1 HTS; AID 1892; bead flow cytometry, Alexa488-MEK5 binding to MEKK2 WT; actives lie on both sides; actives 2.4% (n = 5,900); in the data active = binding response below about 16% or above about 210%; inactive = in between
MEKK2mut confirm: signal of MEK5 binding to mutant human MEKK2, retest. AID 1893. actives 2% (n = 5,900). percent response, % at 10 µM. shares compounds with MEKK3 PB1 HTS. bead flow cytometry, Alexa488-MEK5 binding to MEKK2 mutant; in the data active = percent response mostly above about 71%, no sharp cut-off; inactive = mostly below about 38%;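 note: higher means compound restores mutant binding toward wildtype level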
MEKK3 confirm: confirmation of inhibitors of MEK5 binding to human MEKK3; binding response (% of control), % at 10 µM; bead flow cytometry, Alexa488-MEK5 binding to MEKK3; active compounds read low; actives 1.8% (n = 5,900); shares compounds with MEKK3 PB1 HTS;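 active = binding response below 72% of control, or above a set upper limit, though filed actives all read lower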;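 note: 100% = DMSO only wells and 0% = binding blocked by excess unlabeled MEK5; lower values mean stronger disruption of MEK5 binding to MEKK3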
Numbers without * were called inactive; i = inactive; x = no result given; [ ] = remark or other dose.

SMILES	MEKK2 mut-MEK5	MEKK3 PB1 HTS	CRFBP-R2 agonist	MEKK2 WT-MEK5	CRFBP-R2 block	ABCB6 inh 2	MEKK2wt confirm	MEKK2mut confirm	MEKK3 confirm
Cc1ccnc(NC(=O)/C=C/c2cccs2)c1	58.0*	120.0	-3.0	178.0*	1.6	107.0	105.0	-7.0	97.0
COc1cc(S(=O)(=O)NCC2(N3CCCCC3)CCCCC2)ccc1NC(C)=O	x	x	-1.9	x	4.2	97.0	x	x	x
CNC(=O)COC(=O)c1ccccc1C(=O)c1ccc(Cl)c([N+](=O)[O-])c1	0.0	102.0	0.6	102.0	44.1	102.0	x	x	x
CCCCN1C(=O)C(=O)N(CC(=O)Nc2sc(C)c(C)c2C(=O)OC)C1=O	x	x	-0.7	x	6.6	100.0	x	x	x
Cc1ccccc1-c1nc(CN2CCC(C(=O)NCCCN3CC(C)CC(C)C3)CC2)c(C)o1 (stereo not given)	18.0	107.0	2.8	142.0*	11.1	96.0	127.0	18.0	102.0
Cc1ccc(-c2csc3ncnc(N4CCN(S(=O)(=O)c5ccc(C#N)cc5)CC4)c23)cc1	x	x	0.8	x	11.7	97.0	x	x	x
CC(=O)c1c(C)[nH]c(C(=O)NC2=NCCS2)c1C	-14.0	2.0*[inhibitor]	-0.5	3.0*[inhibitor]	1.5	97.0	1.0*[inhibitor]	-29.0	2.0*
O=C(C[n+]1cc(-c2ccccc2)n2c1CCCCC2)c1ccc(Cl)cc1	25.0	102.0	1.6	142.0*	-4.6	94.0	105.0	2.0	94.0
CCOc1cccc2sc(N(CCCN(C)C)C(=O)c3ccc(C(=O)c4ccccc4)cc3)nc12	35.0*	108.0	0.3	161.0*	-13.1	96.0	154.0	23.0	105.0
O=C(NCC1CCCO1)C1CCC(=O)N1Cc1ccc(F)cc1 (stereo not given)	-26.0	-1.0*[inhibitor]	1.6	-4.0*[inhibitor]	3.3	103.0	101.0	-2.0	101.0
COc1ccc(N2C(=O)CC(Sc3ncn[nH]3)C2=O)c(OC)c1 (stereo not given)	11.0	122.0*	-0.2	116.0	-3.5	100.0	102.0	-2.0	101.0
O=C(NCC1CCCO1)c1ccc(F)c2ccccc12 (stereo not given)	-6.0	96.0	-1.0	99.0	10.5	93.0	x	x	x
CC(=O)OC1CC2(C)C(CCC2(O)C(C)=O)C2CCC3C(Cl)C(=O)CCC3(C)C12 (stereo not given)	x	x	3.6	x	-12.5	95.0	x	x	x
COc1ccc([N+](=O)[O-])cc1NC(=O)CSc1nncn1-c1ccccc1	55.0*	107.0	-1.4	105.0	-5.6	77.0	102.0	0.0	104.0
COc1cccc(COC(=O)C2CCN(S(=O)(=O)c3ccc(C)cc3C)CC2)c1OC	x	x	4.7	x	7.7	91.0	x	x	x
C=CCN1C(=O)/C(=c2\sc3nc(=O)c(Cc4ccccc4)nn3c2=O)c2ccccc21	-2.0	95.0	-0.1	-4.0*[inhibitor]	-9.5	103.0	89.0	-2.0	91.0
COc1ccc(C2=NO[C@@H]3[C@@H]4C[C@@H]([C@H]5C(=O)N(C)C(=O)[C@@H]45)[C@H]23)cc1	2.0	153.0*	-1.0	107.0	1.9	97.0	101.0	-1.0	100.0
CC(C)c1[nH]c(=O)c(C#N)c2c1CSC(C)(C)C2	-14.0	3.0*[inhibitor]	-1.5	3.0*[inhibitor]	1.6	94.0	100.0	-4.0	98.0
O=C(Cn1nc(CNc2ccc(Cl)cc2)[n+]2c1CCCCC2)c1ccccc1	39.0	114.0	-1.4	130.0	-11.1	96.0	x	x	x
COC(=O)c1cc(C#N)c(OC(C)C)nc1C	7.0	142.0*	0.1	123.0	-13.4	94.0	98.0	-3.0	97.0
O=C(CN1N=C(c2ccc(Cl)cc2)CCC1=O)NCc1cccnc1	1.0	142.0*	-2.3	110.0	2.9	101.0	99.0	-2.0	103.0
CCOc1ccccc1NC(=O)CCS(=O)(=O)c1ccc(Br)cc1	-12.0	81.0*[inhibitor]	0.4	93.0	16.7	106.0	95.0	-6.0	96.0
Cc1ccc(C2C(C#N)=C(N)SC(N)=C2C#N)cc1	x	x	39.5	x	-12.2	111.0	x	x	x
Fc1ccc(/C=C\c2nccc3c2[nH]c2ccccc23)cc1	36.0	112.0	-1.4	195.0*	-11.2	98.0	181.0	43.0	109.0
O=C(CCOc1ccccc1)Nc1cccc(S(=O)(=O)Nc2ccccc2Cl)c1	-2.0	151.0*	0.1	99.0	23.2	94.0	103.0	-3.0	101.0
SMILES	MEKK2 mut-MEK5	MEKK3 PB1 HTS	CRFBP-R2 agonist	MEKK2 WT-MEK5	CRFBP-R2 block	ABCB6 inh 2	MEKK2wt confirm	MEKK2mut confirm	MEKK3 confirm
CCCCCCn1ccc(=N)cc1	-10.0	81.0	0.5	95.0	-3.8	92.0	x	x	x
O=C(N/N=C/c1c(O)ccc2ccccc12)c1cccnc1	-4.0	97.0	22.4	97.0	-16.1	105.0	x	x	x
Cc1ccc(C(=O)NCC(=O)OC(C)C(=O)Nc2ccccc2[N+](=O)[O-])s1 (stereo not given)	x	x	-0.6	x	-10.1	93.0	x	x	x
CC1=[N+](C)c2ccc3ccccc3c2C1(C)C	71.0*	89.0	-0.1	x	18.9	422.0	88.0	5.0	91.0
CN(C)CCCN(C(=O)/C=C/c1cccs1)c1nc2ccc(F)cc2s1	30.0	107.0	6.5	152.0*	-17.2	101.0	149.0	30.0	108.0
CCOc1ccccc1CN1CCCC(CNC(=O)Cc2ccc(OC)cc2)C1 (stereo not given)	3.0	104.0	-1.7	107.0	17.0	98.0	x	x	x
O=C(/C=C/c1ccco1)NC(=S)Nc1ccc(N2CCCC2)cc1	0.0	142.0*	-2.9	103.0	7.1	96.0	92.0	-9.0	96.0
Nc1n[nH]c2cc(=O)n(-c3ccc(Cl)cc3)nc12	-6.0	80.0	13.7	81.0	0.8	101.0	x	x	x
O=C(O)CCCCCN1C(=O)/C(=C\c2ccncc2)SC1=S	-2.0	96.0	1.9	90.0	-0.1	99.0	x	x	x
CC1(C)Cc2cccc(OCC(=O)OCC(=O)NCc3ccccc3)c2O1	2.0	96.0	-2.5	100.0	12.3	100.0	x	x	x
COc1ccccc1N1C(=NC(=O)CCc2ccccc2)SC2CS(=O)(=O)CC21 (stereo not given)	0.0	101.0	0.1	97.0	16.4	93.0	x	x	x
COCCN(C(=O)c1ccccc1F)c1nc(-c2ccc(OC)cc2)cs1	-3.0	105.0	1.0	96.0	6.2	100.0	x	x	x
CCO/N=C(/c1nonc1N)N1CCN(c2ccc([N+](=O)[O-])cc2)CC1	5.0	129.0*	-1.6	118.0	-19.9	97.0	103.0	6.0	108.0
